Several values for one entry are separate records, joined by “and”; a condition that tells them apart may be missing. Equal values may be shown once. In all, about 16,000 compounds went through this assay and about 5,100 (32%) were called active. Not shown: some 25% with an inconclusive outcome. Some of the results follow. Values without a mark were called inactive. Calls follow the shape of the dose curve; as a rule, active = well fitted curve in the direction sought with a large enough effect; inconclusive = small, poorly fitted or top-dose-only effect, or effect the other way; inactive = no such curve, though single readings can be large or run the other way.
% is scaled to controls: 0 for no effect and ±100 for the full control effect.

Chain of Cytochrome P450 3A4 (Homo sapiens) (P08684 whole entry, looked up): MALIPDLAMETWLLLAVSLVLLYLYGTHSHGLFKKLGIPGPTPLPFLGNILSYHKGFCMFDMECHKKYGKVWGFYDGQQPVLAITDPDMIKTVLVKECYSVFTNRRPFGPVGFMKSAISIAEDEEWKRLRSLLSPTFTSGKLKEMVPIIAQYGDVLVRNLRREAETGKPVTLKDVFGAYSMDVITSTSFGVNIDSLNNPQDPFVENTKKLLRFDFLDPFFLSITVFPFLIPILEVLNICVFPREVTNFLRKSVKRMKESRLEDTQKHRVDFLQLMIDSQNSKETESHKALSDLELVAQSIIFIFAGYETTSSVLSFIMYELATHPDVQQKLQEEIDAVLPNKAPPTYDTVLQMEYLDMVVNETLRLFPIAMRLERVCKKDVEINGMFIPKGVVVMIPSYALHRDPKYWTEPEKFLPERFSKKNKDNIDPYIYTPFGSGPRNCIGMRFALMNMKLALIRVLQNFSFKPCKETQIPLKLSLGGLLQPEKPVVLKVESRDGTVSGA

The assay addresses Cytochrome P450 3A4 (Homo sapiens) (UniProt P08684). Put plainly: Cytochrome panel assay with activity outcomes. The note with it: recombinant CYP, pro-luciferin dealkylation, luminescence, p450-cyp3a4; series mostly up to 57.1 µM; activity, negative = inhibition: at the top concentration.
Broadly, the AC50 is the midpoint of the concentration-response curve, whichever way the signal moves. For the molecule `CS(=O)(=O)Nc1cccc(-c2nc(NCc3cccs3)c3ccccc3n2)c1`, the AC50 is 3.16 µM (active).
Take `COc1ccc(C2/C(=C(/O)c3ccccc3)C(=O)C(=O)N2CC(C)O)c(OC)c1` (stereo not drawn): the “activity, negative = inhibition” value is -11.4%.
As to `Cc1nc2ccccc2n1CC(=O)N/N=C\C=C\c1ccccc1`, the “activity, negative = inhibition” value was 12.7%.
Still for that read-out and setting: the value for `CC(C)=NO[C@@H](C)c1cn([C@H](CO)Cc2ccccc2)nn1` was -28.8% [at 11.4 µM] and -23.4% [at 11.4 µM].
Regarding `O=c1c(CCc2ccccc2)nc2cncnc2n1Cc1ccc(F)cc1`, the concentration at half-maximal activity (AC50) is 3.16 µM (active).
The same measure, in the same setting: the figure for `Cc1cc(C)c2cc(C#N)c(NCCOC(=O)c3ccccc3C)nc2c1` is 7.08 µM (active).
As to `Cc1c(NC(=O)C2CCN(S(=O)(=O)c3ccc(Cl)cc3)CC2)c(=O)n(-c2ccccc2)n1C`, the concentration at half-maximal activity (AC50) was 7.94 µM (active).
Take `N#CCCn1c(=O)c(-c2cc(F)cc(F)c2)nc2cnc(Nc3ccccc3)nc21`: the “activity, negative = inhibition” value was -28.1%.
In the case of `CCCc1nnc(SCC(=O)N2CCCCC2C)n1CC1CCCO1` (stereo not drawn), the AC50 is 12.6 µM (active).
Same read-out and setting: the figure for `Cc1ccccc1CS(=O)(=O)CCC(=O)NCCCN1CCN(c2ccccc2F)CC1` is 11.2 µM (active).
Consider `COc1ccc(Oc2ncc3nc(C)c(=O)n(C)c3n2)cc1`, for which the AC50 was 25.1 µM (active).
Turning to `CCCNC(=O)OC[C@@H]1O[C@H](CCO/N=C(\C)CCC(=O)OC[C@@H]2O[C@H](c3ccccc3)C=C[C@@H]2Oc2ccc(OC)cc2)C=C[C@@H]1Oc1ccc(OC)cc1`, the concentration at half-maximal activity (AC50) was 5.01 µM (active).
The same measure, in the same setting: the value for `O=C(Cc1ccc(Cl)cc1)Nc1cccc(-c2nnc(-c3ccco3)o2)c1` was 7.94 µM (active); that for `CCC/C=C(\CCC)C(NC(=O)C(C)(C)C)c1ccc(C(=O)OC)cc1` (stereo not drawn) was 10 µM (active).
Turning to `C/C(CCC(=O)OC[C@@H]1O[C@H](C#Cc2ccccc2)C=C[C@@H]1Oc1ccc(C)cc1)=N/O[C@@H](C)c1cn([C@H](CO)Cc2ccccc2)nn1`, the AC50 was 3.98 µM (active) and 3.16 µM (active).
Take `Cc1cccc(N(CC(=O)N2CCOCC2)S(C)(=O)=O)c1`: the “activity, negative = inhibition” value is -0.837%.
The same measure, in the same setting: the value for `CCOc1ccc(/C(O)=C2/C(=O)C(=O)N(CCOCCO)C2c2cccnc2)cc1` (stereo not drawn) was -16%.
As for `CCOC(=O)c1c(-c2ccc(C)cc2)csc1NC(=O)C1CC=CCC1C(=O)O` (stereo not drawn), the activity, negative = inhibition is -2.99% [at 2.29 µM].
In the case of `CCc1ccc(OCC(=O)NNC(=O)CSc2ncnc3sc(C)c(C)c23)cc1`, the activity, negative = inhibition is 1.75% [at 0.457 µM].
The same measure, in the same setting: the value for `Cc1ccc(S(=O)(=O)Oc2cc(S(=O)(=O)O)cc3cc(S(=O)(=O)O)cc(N)c23)cc1` was 0.193% [at 11.4 µM].
On to `CC(C)C(=O)Nc1ccc(Sc2ccc(F)cc2)cc1`, for which the “activity, negative = inhibition” value was -3.21%.
In the case of `CCCC(=O)Nc1nnc(CCN2CCCCC2)s1`, the “activity, negative = inhibition” value was 1.59%.
Same read-out and setting: the figure for `O=C(NCC1CCCO1)c1cc(-c2ccc(Cl)cc2Cl)on1` (stereo not drawn) is -19.3%.
For the molecule `CCCc1nc2ccccc2c(C(=O)OCC(=O)Nc2cccc(S(=O)(=O)N3CCOCC3)c2)c1CC`, the activity, negative = inhibition was -27.2% [at 2.29 µM].
Consider `Cc1[nH]n(-c2ccccc2)c(=O)c1CCOC(=O)c1ccc(C(F)(F)F)cc1`, for which the concentration at half-maximal activity (AC50) was 14.1 µM (active).
Take `CN(C)C(=O)c1ccc(-c2cncnc2N2CCNCC2)cc1`: the “activity, negative = inhibition” value is -25.5%.
`O=C(c1ccco1)N1CCC[C@@]2(CCN(c3ccccc3)C2)C1`: the half-maximal activity concentration (AC50) was 12.6 µM (active).
Still for that read-out and setting: the value for `O=C(c1cnccn1)N1CCC[C@@]2(CCN(Cc3nccs3)C2)C1` was 15.8 µM (active); that for `Cc1cccc(-c2nsc(SCC(=O)Nc3nccs3)n2)c1` was 3.55 µM (active); that for `Cc1cccc(CNc2nc(-c3ccc4c(c3)OCO4)nc3ccccc23)c1` was 0.398 µM (active).
For `CC(C)NC(=O)CC(=O)N/N=C/c1ccc(F)cc1`, the “activity, negative = inhibition” value is -0.68%.
As to `O=S(=O)(c1cccc2c(Cl)cccc12)N1CCCNCC1`, the concentration at half-maximal activity (AC50) was 5.01 µM (active) and 3.98 µM (active).
`COc1ccccc1/C=C/C=N/N1CCN(Cc2ccc(Cl)cc2)CC1`: the half-maximal activity concentration (AC50) is 14.1 µM (active).
On the same count and under the same terms, the figure for `CCOc1ccc(NC(=O)CSc2nc(C)c3c(c2C#N)CCCC3)cc1` is 12.6 µM (active).
On the same count and under the same terms, the value for `COc1ccc(C2C(=O)N(C3CCCCCC3)CC(=O)N2Cc2ccccc2)cc1OC` (stereo not drawn) was 4.47 µM (active).
With `Cc1cc(Cl)ccc1OCCCC(=O)N1CCN(C)CC1`, the AC50 is 12.6 µM (active).
Turning to `CC(=O)OC[C@@H]1O[C@H](C/C=N\OC[C@@H](C)[C@H](OCc2ccccc2)C(C)C)C=C[C@@H]1OC(C)=O`, the activity, negative = inhibition is -18.2% [at 11.4 µM].
Take `COc1cccc(Cn2c(=O)c(-c3cn(C)c4ccccc34)nc3cnc(N4CCOCC4)nc32)c1`: the “activity, negative = inhibition” value is -10.8%.
In the case of `CCOc1ccc(NC(=O)N2CCC(C(N)=O)(N3CCCCC3)CC2)cc1`, the “activity, negative = inhibition” value was -3.16%.
Take `O=C(OCc1nnc(-c2ccccc2)o1)c1ccc2c(c1)OCCO2`: the half-maximal activity concentration (AC50) is 20 µM (active).
As for `Cc1cccc(NC(=S)NC(=O)c2cc(-c3ccccc3)nc3ccccc23)c1`, the “activity, negative = inhibition” value is -27.7% [at 11.4 µM].
As for `COc1ccc(Cn2nnnc2C(c2ccccc2Cl)N2CCC(C(N)=O)CC2)cc1` (stereo not drawn), the concentration at half-maximal activity (AC50) was 12.6 µM (active).
Take `COc1ccc(/C=N/NC(=O)CCCOc2ccc(Cl)cc2Cl)cc1[N+](=O)[O-]`: the AC50 is 14.1 µM (active).
Turning to `CN(C)CCCNc1c(C(=O)O)cnc2c1cnn2C`, the “activity, negative = inhibition” value is 2.18%.
For `Cc1ccc(-c2ccc(CCC(=O)O)n2CC2CCCO2)cc1` (stereo not drawn), the activity, negative = inhibition is 18.1% [at 2.29 µM].
Regarding `Cn1c(SCC(=O)NC2CC2)nnc1-c1cccc(NC(=O)c2ccccc2F)c1`, the AC50 is 12.6 µM (active).
For `O=[N+]([O-])c1ccc(N2CCCCC2)c(Cl)c1N1CCCCC1`, the “activity, negative = inhibition” value was -20.1%.
Still for that read-out and setting: the value for `FC(F)(F)c1ccccc1-c1ccc2ncnc(NC3CCNCC3)c2c1` was -26.8%.

Values taken from PubChem BioAssay AID1851 (National Center for Advancing Translational Sciences (NCATS), 2009).
